Measured values as given in the supplement of paper PMC9262897, “Low-cost anti-mycobacterial drug discovery using engineered E. coli” (Nature Communications, 2022).
Where a name gives a salt, the structure may show the parent alone. ± gives the standard deviation of the averaged measurements.

Tests used:
Assay in all cases: growth (OD600 after 10 h); higher = more growth (less inhibition)
[1] = tested on: E. coli TESEC Alr+ wild-type control; settings: compound 0.1 mM; raw OD600 reference: median of DMSO wells 0.241, cell-free background 0.041
Experimental: (§1)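 TESEC Mtb Alr E. coli, or the Alr+ wild-type control, in 384-well plates with Prestwick library compounds at 0.1 mM and 1% DMSO, across arabinose induction levels of 1E3 to 1E7 nM. Growth is read as OD600 after 10 h at 37 °C in triplicate biological replicates.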

[2] = tested on: E. coli TESEC Mtb Alr; settings: compound 0.1 mM
Experimental: as §1

[3] = tested on: E. coli TESEC Mtb Asd; settings: compound 0.1 mM
Experimental: (§2)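 TESEC E. coli strains in which the native enzyme is deleted and replaced by arabinose-inducible Mtb Asd, DapB, CysH or TrpD, each grown in its selective medium. Strains were screened against the Prestwick library at 0.1 mM and 1% DMSO in 384-well format at low and high arabinose induction. Growth is read as OD600 after 10 h in triplicate.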

[4] = tested on: E. coli TESEC Mtb DapB; settings: compound 0.1 mM
Experimental: as §2

[5] = tested on: E. coli TESEC Mtb Alr; settings: compound 0.1 mM; remark: listed apart in the source
Experimental: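 TESEC Mtb Alr E. coli (ΔaraC ΔtolC ΔentC Δalr ΔdadX, arabinose-inducible Mtb Alr) or the Alr+ wild-type control strain, grown in defined M9-fructose medium without D-alanine in 96-well plates with Prestwick library compounds at 0.1 mM and 1% DMSO. Low Alr induction is 0.1 µM arabinose and high induction is 10 mM arabinose.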

[6] = arabinose 1000 nM, raw OD600 reference: median of DMSO wells 0.294, cell-free background 0.041
[7] = arabinose 10000 nM, raw OD600 reference: median of DMSO wells 0.264, cell-free background 0.041
[8] = arabinose 100000 nM, raw OD600 reference: median of DMSO wells 0.201, cell-free background 0.041
[9] = arabinose 1000000 nM, raw OD600 reference: median of DMSO wells 0.193, cell-free background 0.041
[10] = arabinose 10000000 nM, raw OD600 reference: median of DMSO wells 0.146, cell-free background 0.041
[11] = arabinose induction (level): High, raw OD600 reference: median of DMSO wells 0.331, cell-free background 0.041
[12] = arabinose induction (level): Low, raw OD600 reference: median of DMSO wells 0.417, cell-free background 0.041
[13] = arabinose induction (level): High, raw OD600 reference: median of DMSO wells […], cell-free background 0.041
[14] = arabinose induction (level): Low, raw OD600 reference: median of DMSO wells 0.227, cell-free background 0.041
[15] = arabinose 100 nM, raw OD600 reference: median of DMSO wells 0.413, cell-free background 0.052
[16] = arabinose 10000000 nM, raw OD600 reference: median of DMSO wells […], cell-free background 0.052

| Structure (SMILES) | growth [1] | growth [2, 6] | growth [2, 7] | growth [2, 8] | growth [2, 9] | growth [2, 10] | growth [3, 11] | growth [3, 12] | growth [4, 13] | growth [4, 14] | growth [5, 15] | growth [5, 16] |
| --- | --- | --- | --- | --- | --- | --- | --- | --- | --- | --- | --- | --- |
| CN(C)CCOC(C)(c1ccccc1)c1ccccn1 (centres undefined) [Doxylamine succinate] | 0.236 ± 0.0058 | 0.288 ± 0.016 | 0.249 ± 0.0028 | 0.19 ± 0.025 | 0.164 ± 0.0088 | 0.141 ± 0.0072 | 0.301 ± 0.028 | 0.374 ± 0.071 | 0.179 ± 0.019 | 0.206 ± 0.011 | 0.41 ± 0.0066 | 0.353 ± 0.0099 |
| COc1cccc2c1C(=O)c1c(O)c3c(c(O)c1C2=O)C[C@@](O)(C(=O)CO)C[C@@H]3O[C@H]1C[C@H](N)[C@H](O)[C@H](C)O1 [Doxorubicin hydrochloride] | 0.0471 ± 0.00081 | 0.0479 ± 0.0023 | 0.047 ± 0.002 | 0.0467 ± 0.00066 | 0.04497 ± 0.00012 | 0.0474 ± 0.0025 | 0.0664 ± 0.0059 | 0.0616 ± 0.0028 | 0.0535 ± 0.00072 | 0.0539 ± 0.001 | 0.0599 ± 0.0035 | 0.0585 ± 0.00087 |
| CC1CCc2cc(F)cc3c(=O)c(C(=O)O)cn1c23 (centres undefined) [Flumequine] | 0.0491 ± 0.00083 | 0.04537 ± 0.00031 | 0.0396 ± 0.00065 | 0.0452 ± 0.0012 | 0.0416 ± 0.0004 | 0.04987 ± 0.00029 | 0.059 ± 0.0029 | 0.0732 ± 0.0099 | 0.0826 ± 0.0024 | 0.0692 ± 0.0075 | 0.0543 ± 0.0034 | 0.05097 ± 0.00047 |
| COc1ccccc1N1CCN(CCCNc2cc(=O)n(C)c(=O)n2C)CC1 [Urapidil hydrochloride] | 0.224 ± 0.0078 | 0.274 ± 0.021 | 0.259 ± 0.0036 | 0.173 ± 0.017 | 0.17 ± 0.004 | 0.137 ± 0.0051 | 0.28 ± 0.038 | 0.455 ± 0.065 | 0.183 ± 0.017 | 0.201 ± 0.015 | 0.409 ± 0.017 | 0.326 ± 0.011 |
| Nc1ccn([C@@H]2O[C@H](CO)[C@@H](O)C2(F)F)c(=O)n1 [Gemcitabine] | 0.1523 ± 0.0014 | 0.208 ± 0.012 | 0.193 ± 0.029 | 0.126 ± 0.012 | 0.116 ± 0.0036 | 0.164 ± 0.003 | 0.137 ± 0.0051 | 0.133 ± 0.0042 | 0.157 ± 0.0053 | 0.177 ± 0.035 | 0.321 ± 0.018 | 0.217 ± 0.0091 |
| Cc1oncc1C(=O)Nc1ccc(C(F)(F)F)cc1 [Leflunomide] | 0.139 ± 0.0056 | 0.149 ± 0.0026 | 0.1904 ± 0.0019 | 0.138 ± 0.0062 | 0.106 ± 0.0035 | 0.096 ± 0.00046 | 0.381 ± 0.085 | 0.327 ± 0.018 | 0.226 ± 0.028 | 0.255 ± 0.034 | 0.364 ± 0.021 | 0.158 ± 0.027 |
| CN(C)CCc1c[nH]c2ccc(Cn3cncn3)cc12 [Rizatriptan benzoate] | 0.24 ± 0.0036 | 0.2899 ± 0.0026 | 0.258 ± 0.00081 | 0.198 ± 0.0062 | 0.213 ± 0.022 | 0.141 ± 0.006 | 0.337 ± 0.057 | 0.417 ± 0.051 | 0.193 ± 0.0065 | 0.211 ± 0.015 | 0.408 ± 0.012 | 0.34 ± 0.0085 |
